# Values joined by “and” are separate entries in the source; they are usually repeats but may differ in a detail not shown here. Equal entries are not always repeated. Records with an inconclusive call do not appear. Entries that show only a call come without a potency. Active and inactive are the calls of the source. Unless noted, calls follow the shape of the dose curve; as a rule, active = well fitted curve in the direction sought with a large enough effect in the repeat runs; inconclusive = weak or mixed curves; inactive = no such curve, though single readings can be large; an effect the other way counts as inactive or inconclusive.
# Experiments:
# [1] = qHTS assay to identify aromatase inhibitors - cell viability counter screen (AID 743084);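 also: cells stimulated with testosterone during compound exposure; nearly all actives have a fitted effect of over 55% in size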; also: potency is read from the fitted curve at half-maximal effect
# [2] = biological target: Aryl hydrocarbon receptor (Homo sapiens) (UniProt P35869); test: qHTS assay to identify small molecule that activate the aryl hydrocarbon receptor (AhR) signaling pathway (AID 743085); also: nearly all actives have a fitted effect of over 15% in size; also: potency is read from the fitted curve at half-maximal effect;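 as to activation: HG2L7.5c1 human HepG2 liver cells with stably integrated DRE-driven firefly reporter; series mostly up to about 70 µM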
# Aryl hydrocarbon receptor (Homo sapiens), sequence (P35869 whole entry, looked up): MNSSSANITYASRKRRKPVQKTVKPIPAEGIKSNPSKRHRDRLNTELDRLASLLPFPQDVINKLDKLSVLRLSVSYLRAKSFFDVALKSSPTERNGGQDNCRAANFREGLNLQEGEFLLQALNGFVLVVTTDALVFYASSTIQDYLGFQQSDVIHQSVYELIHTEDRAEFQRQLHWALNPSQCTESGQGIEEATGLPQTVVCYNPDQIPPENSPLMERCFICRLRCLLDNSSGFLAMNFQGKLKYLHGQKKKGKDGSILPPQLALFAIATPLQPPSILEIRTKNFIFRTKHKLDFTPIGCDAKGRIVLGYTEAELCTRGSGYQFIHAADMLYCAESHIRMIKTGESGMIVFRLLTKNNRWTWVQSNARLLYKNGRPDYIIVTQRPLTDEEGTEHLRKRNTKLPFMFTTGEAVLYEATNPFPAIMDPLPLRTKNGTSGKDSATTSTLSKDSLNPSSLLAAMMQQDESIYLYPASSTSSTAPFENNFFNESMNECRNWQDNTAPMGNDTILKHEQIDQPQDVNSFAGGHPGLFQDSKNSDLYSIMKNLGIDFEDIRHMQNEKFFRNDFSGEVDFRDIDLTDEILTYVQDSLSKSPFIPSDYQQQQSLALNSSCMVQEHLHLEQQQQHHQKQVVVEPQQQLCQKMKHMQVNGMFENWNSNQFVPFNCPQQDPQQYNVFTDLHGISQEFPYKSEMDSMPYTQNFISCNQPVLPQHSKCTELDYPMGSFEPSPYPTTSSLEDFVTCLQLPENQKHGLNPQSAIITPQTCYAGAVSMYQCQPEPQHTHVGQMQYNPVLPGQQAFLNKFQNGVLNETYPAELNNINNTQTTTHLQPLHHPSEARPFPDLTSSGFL
# In short: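 HepG2 cells stably carrying a 20-DRE firefly luciferase reporter (HG2L7.5c1) treated with compound for 24 hr at 37C. Luciferase read by ONE-Glo luminescence, with CellTiter-Fluor viability read first.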
# [3] = qHTS assay to identify small molecule that activate the aryl hydrocarbon receptor (AhR) signaling pathway - cell viability counter screen (AID 743086); also: nearly all actives have a fitted effect of over 45% in size; also: potency is read from the fitted curve at half-maximal effect
# In short: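 HepG2-AhR-luc (HG2L7.5c1) cells, 4000/well, were preincubated 5 h at 37C, exposed to compound in qHTS format for 24 hr at 37C, then given CellTiter-Fluor for 30 min; viability was read as fluorescence in the reporter wells.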
# [4] = biological target: Peroxisome proliferator-activated receptor gamma (Homo sapiens) (UniProt P37231); test: qHTS assay to identify small molecule agonists of the peroxisome proliferator-activated receptor gamma (PPARg) signaling pathway (AID 743094; active = well fitted activation curve with a large enough effect in the signal ratio in the repeat runs, not every such curve was filed as active; the % refers to the signal ratio)
# Peroxisome proliferator-activated receptor gamma (Homo sapiens), sequence (P37231 whole entry, looked up): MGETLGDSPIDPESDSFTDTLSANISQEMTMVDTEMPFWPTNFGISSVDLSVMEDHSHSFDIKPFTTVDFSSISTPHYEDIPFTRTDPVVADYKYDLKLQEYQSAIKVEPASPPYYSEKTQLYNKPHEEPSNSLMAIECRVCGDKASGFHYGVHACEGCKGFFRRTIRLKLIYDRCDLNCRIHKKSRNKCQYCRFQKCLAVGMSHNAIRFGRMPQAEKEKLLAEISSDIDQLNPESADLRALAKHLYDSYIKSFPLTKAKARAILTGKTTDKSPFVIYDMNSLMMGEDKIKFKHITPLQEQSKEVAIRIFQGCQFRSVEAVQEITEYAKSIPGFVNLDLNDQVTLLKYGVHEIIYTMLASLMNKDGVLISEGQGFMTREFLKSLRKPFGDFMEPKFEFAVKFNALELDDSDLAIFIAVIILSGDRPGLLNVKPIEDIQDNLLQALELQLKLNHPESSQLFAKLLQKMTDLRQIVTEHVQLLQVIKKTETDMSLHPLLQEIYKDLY
# In short: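 GeneBLAzer PPARg UAS-bla HEK293H cells were plated, rested 5 h, then exposed to compounds for 17 h at 37C. Beta-lactamase activity was read by LiveBLAzer B/G FRET substrate fluorescence after 1 h at room temperature.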
# [5] = qHTS assay to identify small molecule antagonists of the peroxisome proliferator-activated receptor gamma (PPARg) signaling pathway - cell viability counter screen (AID 743194); details: Potency: co-treated with 50 nM rosiglitazone; also: nearly all actives have a fitted effect of over 55% in size; also: potency is read from the fitted curve at half-maximal effect
# In short: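 PPARg-UAS-bla HEK293H cells were plated, rested 5 h at 37 C, then treated with compounds plus rosiglitazone (50 nM final) for 17 h at 37 C; viability was then read by CellTiter-Glo luminescence after 30 min at room temperature.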
# [6] = qHTS assay for small molecule agonists of the antioxidant response element (ARE) signaling pathway (AID 743202; active = well fitted activation curve with a large enough effect in the signal ratio in the repeat runs, not every such curve was filed as active; the % refers to the signal ratio; also: potency is read from the fitted curve at half-maximal effect)
# In short: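 Read-out: LiveBLAzer B/G FRET substrate fluorescence after 2 h at room temperature, following 16 h compound treatment at 37 C of HepG2 cells carrying an ARE-driven beta-lactamase reporter.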
# [7] = qHTS assay for small molecule agonists of the antioxidant response element (ARE) signaling pathway - cell viability counter screen (AID 743203; calls by dose curve; also: nearly all actives have a fitted effect of over 55% in size; also: potency is read from the fitted curve at half-maximal effect)
# In short: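 ARE-bla HepG2 cells were plated, rested 5 h at 37C/5% CO2, then exposed to compounds in DMSO for 16 h. Viability was read as CellTiter-Glo luminescence after 30 min at room temperature, in the same wells as the ARE screen.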
# [8] = qHTS assay for small molecule activators of the heat shock response signaling pathway - cell viability counter screen (AID 743209); also: nearly all actives have a fitted effect of over 50% in size
# In short: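 HSE-bla HeLa cells plated overnight, then exposed to Tox21 compounds (23 nL in DMSO) for 5 h at 37 C. After the bla reporter read, CellTiter-Glo was added in the same wells and luminescence read after 30 min at room temperature.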
# [9] = qHTS assay for small molecule activators of the heat shock response signaling pathway (AID 743210; active = well fitted activation curve with a large enough effect in the signal ratio in the repeat runs, with a control signal flat, not every such curve was filed as active; the % refers to the signal ratio; also: potency is read from the fitted curve at half-maximal effect; as to activation: series mostly up to about 63 µM)
# In short: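 HSE-bla HeLa cells (beta-lactamase reporter under heat shock response elements) were exposed to compounds for 5 h at 37 C, then loaded with LiveBLAzer B/G FRET substrate for 2.5 h at room temperature before fluorescence reading.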
# [10] = qHTS assay to identify small molecule agonists of the peroxisome proliferator-activated receptor delta (PPARd) signaling pathway - cell viability counter screen (AID 743211); also: nearly all actives have a fitted effect of over 55% in size; also: potency is read from the fitted curve at half-maximal effect
# In short: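 PPARd-bla HEK293H cells (3000/well) were pre-incubated 5 h at 37 C, then exposed to compound for 17 h at 37 C. After 2 h with LiveBLAzer substrate, CellTiter-Glo was added to the same wells; luminescence read after 30 min at room temperature.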
# [11] = qHTS assay to identify small molecule antagonists of the peroxisome proliferator-activated receptor delta (PPARd) signaling pathway - cell viability counter screen (AID 743213); also: nearly all actives have a fitted effect of over 50% in size; also: potency is read from the fitted curve at half-maximal effect
# In short: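 Cytotoxicity counter screen: CellTiter-Glo luminescence read 30 min after addition, in the same wells as the reporter assay. There, PPARd UAS-bla HEK293H cells (3000/well) were treated 17 h at 37 C with compound and 300 nM L165041.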
# [12] = biological target: Peroxisome proliferator-activated receptor delta (Homo sapiens) (UniProt Q03181); test: qHTS assay to identify small molecule antagonists of the peroxisome proliferator-activated receptor delta (PPARd) signaling pathway (AID 743215; active = well fitted inhibition curve with a large enough effect in the signal ratio in the repeat runs, not every such curve was filed as active; the % refers to the signal ratio;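 also: cells stimulated with agonist L165041 at 300 nM final during compound exposure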; also: potency is read from the fitted curve at half-maximal effect)
# Peroxisome proliferator-activated receptor delta (Homo sapiens), sequence (Q03181 whole entry, looked up): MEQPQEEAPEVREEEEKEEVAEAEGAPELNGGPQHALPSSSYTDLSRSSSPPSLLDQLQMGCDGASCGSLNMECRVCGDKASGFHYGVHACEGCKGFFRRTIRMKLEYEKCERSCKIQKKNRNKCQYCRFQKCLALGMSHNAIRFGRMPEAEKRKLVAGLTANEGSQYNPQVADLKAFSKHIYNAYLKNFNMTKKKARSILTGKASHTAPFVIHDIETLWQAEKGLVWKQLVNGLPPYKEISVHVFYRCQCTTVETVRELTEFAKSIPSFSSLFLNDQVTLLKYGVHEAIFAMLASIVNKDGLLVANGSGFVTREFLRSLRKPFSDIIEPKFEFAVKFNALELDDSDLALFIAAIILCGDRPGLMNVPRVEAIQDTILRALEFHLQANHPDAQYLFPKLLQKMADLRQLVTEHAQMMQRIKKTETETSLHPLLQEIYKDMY
# In short: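 PPARd-bla HEK293H cells (UAS-bla reporter) preincubated 5 h, then given compound plus 300 nM final L165041 agonist for 17 h at 37 C. Beta-lactamase activity read by LiveBLAzer B/G FRET substrate fluorescence after 2 h at room temperature.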
# [13] = biological target: Bile acid receptor (Homo sapiens) (UniProt Q96RI1); test: qHTS assay to identify small molecule antagonists of the farnesoid-X-receptor (FXR) signaling pathway (AID 743217; active = well fitted inhibition curve with a large enough effect in the signal ratio in the repeat runs, not every such curve was filed as active; the % refers to the signal ratio; also: potency is read from the fitted curve at half-maximal effect)
# Bile acid receptor (Homo sapiens), sequence (Q96RI1 whole entry, looked up): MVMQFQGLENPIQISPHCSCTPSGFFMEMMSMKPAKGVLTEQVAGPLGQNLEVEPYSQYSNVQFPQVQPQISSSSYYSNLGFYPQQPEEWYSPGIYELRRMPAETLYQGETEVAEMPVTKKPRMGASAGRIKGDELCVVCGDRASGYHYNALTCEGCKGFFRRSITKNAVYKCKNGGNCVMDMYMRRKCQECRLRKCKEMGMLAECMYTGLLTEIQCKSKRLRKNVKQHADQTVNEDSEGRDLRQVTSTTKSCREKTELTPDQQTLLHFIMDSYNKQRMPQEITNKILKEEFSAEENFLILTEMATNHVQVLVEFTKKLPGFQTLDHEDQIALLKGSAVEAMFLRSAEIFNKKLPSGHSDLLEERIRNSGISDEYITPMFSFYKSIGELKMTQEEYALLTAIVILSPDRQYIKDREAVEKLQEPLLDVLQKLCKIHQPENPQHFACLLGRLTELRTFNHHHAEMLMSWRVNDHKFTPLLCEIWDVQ
# In short: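 FXR-UAS-bla HEK 293T cells (beta-lactamase reporter) given compound plus chenodeoxycholic acid (50 uM final), 16 h at 37C. LiveBLAzer B/G FRET substrate added for 2 h at room temperature; fluorescence read.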
# [14] = qHTS assay to identify small molecule agonists of the farnesoid-X-receptor (FXR) signaling pathway - cell viability counter screen (AID 743218); also: nearly all actives have a fitted effect of over 45% in size; also: potency is read from the fitted curve at half-maximal effect
# In short: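 FXR-UAS-bla HEK 293T cells exposed to compounds for 16 h at 37C. Cytotoxicity read in the same wells by CellTiter-Glo luminescence after 30 min at room temperature, following the beta-lactamase FRET read.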
# [15] = qHTS assay to identify small molecule antagonists of the farnesoid-X-receptor (FXR) signaling pathway - cell viability counter screen (AID 743221; active = well fitted cell-killing curve with a large enough effect in the repeat runs, not every such curve was filed as active; also: nearly all actives have a fitted effect of over 50% in size; also: potency is read from the fitted curve at half-maximal effect)
# In short: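 GeneBLAzer FXR-UAS-bla HEK 293T cells, compound plus chenodeoxycholic acid (50 uM final), 16 h at 37 C. CellTiter-Glo added to the same wells after the beta-lactamase read; luminescence read after 30 min at room temperature as viability.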
# [16] = biological target: Vitamin D3 receptor (Homo sapiens) (UniProt P11473); test: qHTS assay to identify small molecule agonists of the vitamin D receptor (VDR) signaling pathway (AID 743222; calls by dose curve)
# Vitamin D3 receptor (Homo sapiens), sequence (P11473 whole entry, looked up): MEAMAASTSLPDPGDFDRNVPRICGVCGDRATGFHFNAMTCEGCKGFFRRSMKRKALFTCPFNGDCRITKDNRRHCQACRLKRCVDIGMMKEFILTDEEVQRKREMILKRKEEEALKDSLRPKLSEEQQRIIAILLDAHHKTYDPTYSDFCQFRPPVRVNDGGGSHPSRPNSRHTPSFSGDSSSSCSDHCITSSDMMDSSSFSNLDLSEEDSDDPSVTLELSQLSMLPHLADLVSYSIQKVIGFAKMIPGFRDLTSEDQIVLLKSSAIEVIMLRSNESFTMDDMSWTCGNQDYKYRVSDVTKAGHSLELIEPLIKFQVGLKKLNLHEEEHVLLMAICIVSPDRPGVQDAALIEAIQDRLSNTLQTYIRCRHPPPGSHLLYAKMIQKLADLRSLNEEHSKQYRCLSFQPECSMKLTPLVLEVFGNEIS
# In short: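 VDR-bla cells plated 4 h at 37 C, then exposed to compounds for 16 h at 37 C. Beta-lactamase reporter activity measured by fluorescence after 2 h room-temperature loading with LiveBLAzer B/G FRET substrate.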
# [17] = biological target: Vitamin D3 receptor (Homo sapiens) (UniProt P11473); test: qHTS assay to identify small molecule antagonists of the vitamin D receptor (VDR) signaling pathway (AID 743223; active = well fitted inhibition curve with a large enough effect in the signal ratio in the repeat runs, not every such curve was filed as active; the % refers to the signal ratio)
# In short: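 VDR-bla cells were treated with compound plus 3 nM final 1alpha,25-dihydroxyvitamin D3 for 16 h at 37C. Beta-lactamase reporter read by B/G FRET substrate fluorescence after 2 h at room temperature. qHTS format.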
# [18] = biological target: Peroxisome proliferator-activated receptor gamma (Homo sapiens) (UniProt P37231); test: qHTS assay to identify small molecule antagonists of the peroxisome proliferator-activated receptor gamma (PPARg) signaling pathway (AID 743191; calls by dose curve; also: series mostly up to about 63 µM; nearly all actives have a fitted effect of over 30% in size)
# In short: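 GeneBLAzer PPARg UAS-bla HEK293H cells carrying a UAS-driven beta-lactamase reporter were plated at 3000 cells/well, preincubated 5 h at 37C, then given compound for 17 h at 37C; LiveBLAzer B/G FRET substrate was read after 1 h at room temperature.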
# [19] = biological target: Bile acid receptor (Homo sapiens) (UniProt Q96RI1); test: qHTS assay to identify small molecule agonists of the farnesoid-X-receptor (FXR) signaling pathway (AID 743220; active = well fitted activation curve with a large enough effect in the signal ratio in the repeat runs, not every such curve was filed as active; the % refers to the signal ratio)
# In short: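 Beta-lactamase reporter under UAS control in GeneBLAzer FXR HEK 293T cells (5000/well) measured with LiveBLAzer FRET substrate after 2 h at room temperature. Compound exposure lasted 16 h at 37C.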
# [20] = biological target: Peroxisome proliferator-activated receptor delta (Homo sapiens) (UniProt Q03181); test: qHTS assay to identify small molecule agonists of the peroxisome proliferator-activated receptor delta (PPARd) signaling pathway (AID 743212; calls by dose curve)
# In short: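 GeneBLAzer PPARd UAS-bla HEK293H cells (beta-lactamase reporter under UAS control), plated and rested 5 h at 37 C, then exposed to compounds in DMSO at 37 C; LiveBLAzer B/G FRET substrate added, 2 h room temperature, fluorescence read.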
SMILES,Potency [1],Potency [2],Potency [3],Potency [4],Potency [5],Potency [6],Potency [7],Potency [8],Potency [9],Potency [10],Potency [11],Potency [12],Potency [13],Potency [14],Potency [15],outcome [16],Potency [17],Potency [18],outcome [19],outcome [20]
CC(C)(C)N(NC(=O)c1ccc(Cl)cc1)C(=O)c1ccccc1,7.65 µM (active),inactive,17.1 µM (active),inactive,inactive,inactive,inactive,inactive,inactive,inactive,inactive,inactive,inactive,inactive,inactive,inactive,inactive,–,–,–
ClCc1ccccc1Cl,inactive,inactive,inactive,inactive,inactive,–,inactive,inactive,inactive,inactive,–,–,inactive,inactive,inactive,–,–,inactive,inactive,–
CC[N+]1(C)CCCC(OC(=O)C(O)(c2ccccc2)c2ccccc2)C1 (stereo not given),inactive,inactive,inactive,inactive,inactive,inactive,inactive,inactive,inactive,inactive,inactive,inactive,–,inactive,inactive,–,inactive,–,–,inactive
C=CC(=O)OCC,inactive,inactive,inactive,inactive,inactive,inactive,inactive,inactive,inactive,inactive,–,inactive,inactive,inactive,inactive,–,–,–,inactive,inactive
CC(C)[C@@H](C(=O)O[C@@H](C#N)c1cccc(Oc2ccccc2)c1)c1ccc(Cl)cc1,inactive,inactive,inactive,inactive,inactive,inactive,inactive,inactive,–,inactive,inactive,inactive,–,inactive,inactive,–,–,–,–,inactive
NC(=O)CF,inactive,inactive,inactive,inactive,inactive,inactive,inactive,inactive,inactive,inactive,inactive,–,–,inactive,inactive,inactive,–,–,–,–
c1ccc2sc(SNC3CCCCC3)nc2c1,inactive,23.7 µM (active) and 34 µM (active) and 30.6 µM (active),inactive,inactive,inactive,9.69 µM (active),inactive,inactive,13.3 µM (active),inactive,inactive,inactive,inactive,inactive,inactive,inactive,inactive,–,inactive,–
CC(C)(C#N)C(C)(C)C#N,inactive,inactive,inactive,inactive,inactive,inactive,inactive,inactive,inactive,inactive,–,inactive,inactive,inactive,inactive,–,–,–,inactive,inactive
C[N+]1(CCF)[C@@H]2CC[C@H]1CC(OC(=O)C(O)(c1ccccc1)c1ccccc1)C2 (stereo not given in full),inactive,inactive,inactive,inactive,inactive,inactive,inactive,inactive,inactive,inactive,inactive,inactive,inactive,inactive,inactive,–,inactive,–,inactive,inactive
C[C@H](N)[C@H](O)c1ccc(O)c(O)c1,inactive,inactive,inactive,inactive,inactive,–,inactive,inactive,–,inactive,–,inactive,–,inactive,inactive,–,–,–,–,–
CCCCCCCCn1sccc1=O,12.2 µM (active) and 40.4 µM (active),inactive,inactive,inactive,34.7 µM (active) and 28.9 µM (active),–,21.7 µM (active) and 25.5 µM (active),inactive,–,1.95 µM (active) and 2.04 µM (active),1.38 µM (active) and 1.82 µM (active),–,–,7.78 µM (active) and 5.13 µM (active),6.18 µM (active) and 4.57 µM (active),inactive,–,–,–,–
CCC[N+](CCC)(CCC)CCC,inactive,inactive,inactive,inactive,inactive,inactive,inactive,inactive,–,inactive,inactive,inactive,–,inactive,inactive,–,–,–,–,–
O=C1NC(=O)C(=O)C(=O)N1,inactive,inactive,inactive,inactive,inactive,inactive,inactive,inactive,–,inactive,inactive,inactive,inactive,inactive,inactive,inactive,inactive,–,inactive,–
CCC1(C2=NCCN2)Cc2ccccc2O1 (stereo not given),inactive,inactive,inactive,inactive,inactive,inactive,inactive,inactive,–,inactive,inactive,–,–,inactive,inactive,–,inactive,–,–,–
N#CC(C#N)=C(C#N)C#N,inactive,inactive,inactive,inactive,inactive,7.17 µM (active),inactive,inactive,–,inactive,–,inactive,–,inactive,inactive,inactive,inactive,–,–,–
COC1=CC(=O)O[C@@H](/C=C/c2ccc3c(c2)OCO3)C1,inactive,414 nM (active),inactive,inactive,inactive,–,inactive,inactive,inactive,inactive,inactive,inactive,–,inactive,inactive,–,–,–,–,inactive
CCOP(=S)(OCC)SCSc1cc(Cl)ccc1Cl,inactive,inactive,inactive,inactive,inactive,inactive,–,inactive,inactive,inactive,inactive,inactive,–,inactive,inactive,–,–,–,–,inactive
O=[N+]([O-])c1cc(Cl)c(Cl)cc1Cl,inactive,inactive,inactive,inactive,inactive,–,inactive,inactive,inactive,inactive,–,inactive,–,inactive,inactive,inactive,inactive,–,–,–
CCCC(C)(COC(N)=O)COC(=O)NC(C)C (stereo not given),inactive,inactive,inactive,inactive,inactive,inactive,–,inactive,inactive,inactive,inactive,–,–,inactive,inactive,–,inactive,–,–,–
CC(C)c1ccc(OP(=O)(Oc2ccc(C(C)C)cc2)Oc2ccc(C(C)C)cc2)cc1,inactive,inactive,inactive,inactive,inactive,inactive,–,inactive,inactive,27.7 µM (active) and 43.7 µM (active) and 27.5 µM (active),4.89 µM (active),–,22 µM (active),–,–,inactive,inactive,–,inactive,–
O=C(Cl)OCCOCCOC(=O)Cl,inactive,inactive,inactive,inactive,inactive,–,inactive,inactive,–,inactive,–,–,–,–,inactive,inactive,–,–,–,–
CC(C)(C)NCC(O)c1ccccc1Cl (stereo not given),inactive,inactive,inactive,inactive,inactive,inactive,–,inactive,inactive,–,inactive,–,–,inactive,inactive,–,–,–,inactive,–
CCOC(=O)NC(O)C(Cl)(Cl)Cl (stereo not given),inactive,inactive,inactive,inactive,inactive,inactive,–,–,inactive,inactive,inactive,–,inactive,inactive,inactive,–,–,–,inactive,–
O=C1c2ccccc2C(=O)N1SC(Cl)(Cl)Cl,1.22 µM (active),inactive,inactive,inactive,2.19 µM (active),–,60.3 µM (active) and 13.7 µM (active),–,–,38.3 µM (active) and 6.92 µM (active),21.6 µM (active) and 5.49 µM (active),19.5 µM (active),–,34.7 µM (active),–,–,–,–,inactive,–
O=C(O)COc1cc(Cl)c(Cl)cc1Cl,inactive,inactive,inactive,inactive,inactive,–,inactive,inactive,inactive,inactive,inactive,inactive,inactive,inactive,inactive,inactive,inactive,–,inactive,–
